Consider 16 molecules from ChEMBL document CHEMBL1157539, “Thousands of chemical starting points for antimalarial lead identification” (Nature, 2010).

Each structure is given as a SMILES string. Values joined by “and” are separate entries in the source; they are usually repeats but may differ in a detail not shown here. Identical values can stand only once.

Common to all, as to type: functional
For test [1], the system named is Plasmodium falciparum. In words: GSK_TCMDC: Inhibition of Plasmodium falciparum 3D7 in whole red blood cells, using parasite LDH activity as an index of growth. Test compounds present at 2uM.
Test [2] deals with Plasmodium falciparum. In words: GSK_TCMDC: Inhibition of Plasmodium falciparum Dd2 in whole red blood cells, using parasite LDH activity as an index of growth. Test compounds present at 2uM.
A further test has as its system HepG2. Description: GSK_TCMDC: Percent inhibition of human HepG2 cell line. Test compounds present at 10uM.

Consider `Cc1ccc(CN2CCN(Cc3cccc(NC(=O)c4cccs4)c3)CC2)cc1C.O=C(O)C(F)(F)F`, for which the Inhibition stood at 96% with Plasmodium falciparum [1], 68% in the test with Plasmodium falciparum [2] and 41% with HepG2.

For the molecule `O=C(NCCCCN1CCCC2c3ccc(O)cc3CCC21)c1ccc(-c2ccccc2)cc1` (configuration not stated), the Inhibition with Plasmodium falciparum [1] is 96%; in the test with HepG2 it was 32% and 26%.

For `O=C(O)C(F)(F)F.O=S(=O)(NCCN1CCCC1)c1ccc(-c2cccc(CNC3Cc4ccccc4C3)c2)s1`, the Inhibition is recorded as 98% in the test with Plasmodium falciparum [1], 69% in the test on Plasmodium falciparum [2] and 57% with HepG2.

As for `COc1cc(NC(=O)/C=C/c2cc(F)cc(F)c2F)cc(OCCN2CCCCC2)c1.O=C(O)C(=O)O`, the Inhibition with Plasmodium falciparum [1] is reported as 100%; in the test on Plasmodium falciparum [2], 80%; in the test on HepG2, 10%.

Take `Fc1ccc(Nc2ccnc3cc(I)ccc23)c(Cl)c1`: the Inhibition is recorded as 95% in the test with Plasmodium falciparum [1], 24% with Plasmodium falciparum [2] and 35% with HepG2.

For the molecule `CN1CCC(COc2ccc(CN3CCC(NC(=O)c4cccc(Cl)c4)CC3)cc2)CC1.O=C(O)C(F)(F)F`, the Inhibition in the test with Plasmodium falciparum [1] worked out at 94%; with Plasmodium falciparum [2], 13%; in the test with HepG2, 16%.

In the case of `CC(CN(C)C)C(=O)Nc1cccc(-c2ccc(-c3nc4cc(C(F)(F)F)ccc4[nH]3)cc2)c1` (configuration not stated), the figures for the Inhibition with Plasmodium falciparum [1], in the test on Plasmodium falciparum [2] and in the test with HepG2 were 99%, 97% and 26%, respectively.

Take `COCC(C)n1c(C)cc(C(=O)CSc2nnc(Nc3ccccc3)s2)c1C` (configuration not stated): the Inhibition in the test with Plasmodium falciparum [1] was found to be 97%; with Plasmodium falciparum [2] it was 98%; in the test with HepG2, 0%.

Turning to `O=C(COc1ccc(Cl)c(Cl)c1)NCCCCCN1CCCN(C(=O)Nc2ccc(Cl)c(Cl)c2)CC1.O=C(O)C(F)(F)F`, the Inhibition with Plasmodium falciparum [1] turned out to be 93%; in the test with Plasmodium falciparum [2], 7%; in the test with HepG2 it was 29%.

`Cn1cnc2c(SCc3ccccc3OCc3ccccc3)ncnc21`: the values for the Inhibition with Plasmodium falciparum [1], in the test on Plasmodium falciparum [2] and in the test on HepG2 were 86%, 34% and 6%, respectively.

Take `Nn1c(=O)oc2ccc(Cl)cc2c1=O`: the values for the Inhibition with Plasmodium falciparum [1], in the test on Plasmodium falciparum [2] and in the test with HepG2 were 97%, 96% and 4%, respectively.

Regarding `COc1ccc(-c2cccc(NC(=O)c3ccc(C#N)cc3)c2)cc1CN1CCCN(C)CC1.O=C(O)C(F)(F)F`, the Inhibition was determined as 100% in the test with Plasmodium falciparum [1], 89% in the test on Plasmodium falciparum [2] and 22% in the test with HepG2.

For `CC(C)(C)OC(=O)NCc1ccc(Nc2nnc(-c3cccc(C(=O)NCCC(c4ccccc4)c4ccccc4)c3)o2)cc1`, the Inhibition in the test with Plasmodium falciparum [1] came to 100%; with Plasmodium falciparum [2], 89%; in the test with HepG2 it was 0%.

`CC(C)NCc1cc(Nc2ccnc3cc(Cl)ccc23)ccc1O.Cl`: the Inhibition is given as 100% with Plasmodium falciparum [1], 100% in the test with Plasmodium falciparum [2] and 27% in the test with HepG2.

For `Cl.O=S(=O)(Nc1cc2c(cc1O)CCN(C1CCC1)CC2)c1ccc(-c2ccc(F)cc2)cc1`, the Inhibition in the test on Plasmodium falciparum [1] stood at 100%; in the test on Plasmodium falciparum [2] it was 99%; in the test on HepG2, 16%.

Consider `COc1ccc(Oc2ccc(Nc3ccnc4ccc(C(F)(F)F)cc34)cc2)cc1OC.Cl`, for which the Inhibition amounted to 90% in the test with Plasmodium falciparum [1], 17% in the test with Plasmodium falciparum [2] and 0% in the test on HepG2.

What is called Inhibition is the share of the control response that was lost under treatment.
